Assay results from the supplement of paper PMC8866396.
Structures can show the parent of a compound that is named as a salt. ± gives the standard deviation of the averaged measurements.

Key:
IL-6-GFP PC-9GR = assay: cell viability (CCK-8 OD) relative to DMSO control (fraction of control); higher = more viable cells; conditions: compound concentration: 10 uM; treatment time: 48 h
In short: (§1)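 A purchased 510-compound library was screened at a final 10 μM for 48 h against PC-9 and PC-9GR lung cancer cells overexpressing IL-6-GFP via a lentiviral construct, seeded at 3000 cells/well in 96-well plates. GFP imaging was done on a parallel plate set. For viability, CCK-8 absorbance was recorded and each well's optical density was divided by that of the vehicle control well. There were two independent replicates.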

IL-6-GFP PC-9 = assay: as above; conditions: compound concentration: 10 uM; treatment time: 48 h
In short: as §1

Row | Compound | cell viability (IL-6-GFP PC-9GR) | cell viability (IL-6-GFP PC-9)
1 | CCCCC1C(=O)N(c2ccccc2)N(c2ccccc2)C1=O [Phenylbutazone] | 1.34 ± 0.094 | 1.25 ± 0.053
2 | O=C([O-])c1cc(N=Nc2ccc(O)c(C(=O)[O-])c2)ccc1O.[Na+].[Na+] [Olsalazine Sodium] | 1.12 ± 0.053 | 1.25 ± 0.062
3 | COc1nc(N)nc2c1ncn2C1OC(CO)C(O)C1O (configuration not stated) [Nelarabine] | 1.12 ± 0.017 | 0.758 ± 0.029
4 | Nc1cc(C(Cl)=C(Cl)Cl)c(S(N)(=O)=O)cc1S(N)(=O)=O [Clorsulon] | 1.21 ± 0.16 | 1.08 ± 0.11
5 | CN1C(C(=O)Nc2ccccn2)=C(O)c2ccccc2S1(=O)=O [Piroxicam] | 1.21 ± 0.047 | 1.09 ± 0.12
6 | COc1cc2nccc(Oc3ccc(NC(=O)Nc4cc(C)on4)c(Cl)c3)c2cc1OC [Tivozanib (AV-951)] | 0.792 ± 0.15 | 0.353 ± 0.036
7 | O=C(O)CCCN1CCC(OC(c2ccc(Cl)cc2)c2ccccn2)CC1 (configuration not stated) [Bepotastine] | 0.797 ± 0.031 | 1.06 ± 0.18
8 | COc1ccc2c(c1)c(CC(=O)O)c(C)n2C(=O)c1ccc(Cl)cc1 [Indomethacin] | 0.478 ± 0.33 | 1.03 ± 0.027
9 | CCCCCCCCCCCCCCCCCCOP(=O)([O-])OC1CC[N+](C)(C)CC1 [Perifosine (KRX-0401)] | 0.943 ± 0.084 | 0.786 ± 0.059
10 | O=C(/C=C/c1ccc(O)c(O)c1)OC(Cc1ccc(O)c(O)c1)C(=O)O (configuration not stated) [Rosmarinic acid] | 1.12 ± 0.24 | 1.14 ± 0.059
11 | CNCc1ccc(-c2[nH]c3cc(F)cc4c3c2CCNC4=O)cc1.O=P(O)(O)O | 0.93 ± 0.16 | 1.05 ± 0.15
12 | CCC1(O)CC2CN(CCc3c([nH]c4ccccc34)C(C(=O)OC)(c3cc4c(cc3OC)N(C=O)C3C(O)(C(=O)OC)C(OC(C)=O)C5(CC)C=CCN6CCC43C65)C2)C1.O=S(=O)(O)O (configuration not stated) [Vincristine sulfate] | 0.587 ± 0.086 | 0.553 ± 0.11
13 | CCC(=O)OCC(=O)C1(OC(=O)CC)C(C)CC2C3CCC4=CC(=O)C=CC4(C)C3(Cl)C(O)CC21C (configuration not stated) [Beclomethasone dipropionate] | 0.987 ± 0.24 | 0.797 ± 0.12
14 | CC(C(=O)O)c1ccc2c(c1)Cc1cccnc1O2 (configuration not stated) [Pranoprofen] | 1.12 ± 0.019 | 1.25 ± 0.055
15 | O=C(OCC1OC(OC(=O)c2cc(O)c(O)c(OC(=O)c3cc(O)c(O)c(O)c3)c2)C(OC(=O)c2cc(O)c(O)c(OC(=O)c3cc(O)c(O)c(O)c3)c2)C(OC(=O)c2cc(O)c(O)c(OC(=O)c3cc(O)c(O)c(O)c3)c2)C1OC(=O)c1cc(O)c(O)c(OC(=O)c2cc(O)c(O)c(O)c2)c1)c1cc(O)c(O)c(OC(=O)c2cc(O)c(O)c(O)c2)c1 (configuration not stated) [Tannic acid] | 1.05 ± 0.11 | 1.2 ± 0.23
16 | CC(=O)OC1CCC2(C)C(CCC3(C)C2C(=O)C=C2C4C(C)C(C)CCC4(C)CCC23C)C1(C)C(=O)O (configuration not stated) | 0.941 ± 0.28 | 1.09 ± 0.16
17 | CC(C)C(=O)Nc1ccc([N+](=O)[O-])c(C(F)(F)F)c1 [Flutamide] | 1.18 ± 0.054 | 1.2 ± 0.53
18 | N.N.O=C([O-])C1(C(=O)[O-])CCC1.[Pt+2] [Carboplatin] | 1.19 ± 0.012 | 1.12 ± 0.074
19 | COc1ccc(-c2cc(=S)ss2)cc1 [Anethole trithione] | 0.868 ± 0.15 | 1.17 ± 0.031
20 | CC1CC2C3CCC4=CC(=O)C=CC4(C)C3(F)C(O)CC2(C)C1(O)C(=O)CO (configuration not stated) [Betamethasone] | 1.24 ± 0.11 | 1.29 ± 0.29
21 | CC(C(=O)O)c1ccc2c(c1)[nH]c1ccc(Cl)cc12 (configuration not stated) [Carprofen] | 1.16 ± 0.41 | 0.265 ± 0.35

Row | Compound | cell viability (IL-6-GFP PC-9GR) | cell viability (IL-6-GFP PC-9)
22 | COc1cc(Nc2c(C#N)cnc3cc(OCCCN4CCN(C)CC4)c(OC)cc23)c(Cl)cc1Cl [Bosutinib (SKI-606)] | 0.448 ± 0.011 | 0.429 ± 0.064
23 | CC(C)=CCC/C(C)=C/CC/C(C)=C/CCC(=O)OC/C=C(\C)CCC=C(C)C [Gefarnate] | 0.851 ± 0.023 | 1.06 ± 0.17
24 | CC(C)OC(=O)CCC/C=C\CC1C(O)CC(O)C1CCC(O)CCc1ccccc1 (configuration not stated) [Latanoprost] | 0.776 ± 0.15 | 1 ± 0.26
25 | O=C(OCCOCCO)c1ccccc1Nc1cccc(C(F)(F)F)c1 [Etofenamate] | 1.01 ± 0.29 | 1.24 ± 0.13
26 | CS(=O)(=O)O.N#CC1(c2ccc(NC(=O)c3cccnc3NCc3ccncc3)cc2)CCCC1 | 1.32 ± 0.072 | 0.887 ± 0.084
27 | CC(=O)OC12COC1CC(O)C1(C)C(=O)C(O)C3=C(C)C(OC(=O)C(O)C(NC(=O)OC(C)(C)C)c4ccccc4)CC(O)(C(OC(=O)c4ccccc4)C21)C3(C)C.O.O.O (configuration not stated) [Docetaxel Trihydrate] | 0.528 ± 0.15 | 0.631 ± 0.044
28 | COc1ccc(C2OCC3C(c4cc(OC)c(OC)c(OC)c4)OCC23)cc1OC (configuration not stated) [Magnolin] | 0.791 ± 0.087 | 1.08 ± 0.081
29 | CC12CCC3c4ccc(O)cc4CC(CCCCCCCCCS(=O)CCCC(F)(F)C(F)(F)F)C3C1CCC2O (configuration not stated) [Fulvestrant] | 1.14 ± 0.072 | 1.024 ± 0.0045
30 | CC(=O)OCC(=O)C1(O)C(C)CC2C3CCC4=CC(=O)C=CC4(C)C3(F)C(O)CC21C (configuration not stated) [Dexamethasone Acetate] | 0.9 ± 0.23 | 0.945 ± 0.21
31 | O=C([O-])Cc1ccccc1Nc1c(Cl)cccc1Cl.[Na+] [Diclofenac Sodium] | 1.3 ± 0.039 | 1.09 ± 0.084
32 | C#Cc1cccc(Nc2ncnc3cc4c(cc23)OCCOCCOCCO4)c1 [Icotinib] | 1.18 ± 0.048 | 0.58 ± 0.11
33 | CN(C)N=Nc1[nH]cnc1C(N)=O [Dacarbazine] | 0.95 ± 0.14 | 0.8338 ± 0.005
34 | Nc1ccc(O)c(C(=O)O)c1 [Mesalamine] | 1.27 ± 0.035 | 1.06 ± 0.072
35 | COc1cc2c(Nc3ccc(Br)cc3F)ncnc2cc1OCC1CCN(C)CC1 [Vandetanib (ZD6474)] | 0.578 ± 0.024 | 0.551 ± 0.059
36 | CCC(C)C(=O)OC1CC(O)C=C2C=CC(C)C(CCC(O)CC(O)CC(=O)[O-])C21.[Na+] (configuration not stated) [Pravastatin sodium] | 0.932 ± 0.038 | 1.17 ± 0.016
37 | CC1CNc2c(cccc2S(=O)(=O)NC(CCCNC(=N)N)C(=O)N2CCC(C)CC2C(=O)O)C1.O (configuration not stated) [Argatroban Monohydrate] | 1.49 ± 0.35 | 1.12 ± 0.23
38 | CCCCCCCCc1ccc(CCC(N)(CO)CO)cc1 [Fingolimod] | 0.513 ± 0.18 | 0.924 ± 0.37
39 | CNC(=O)c1ccc(N2C(=S)N(c3cnc(C#N)c(C(F)(F)F)c3)C(=O)C23CCC3)cc1F | 1.03 ± 0.13 | 1.02 ± 0.11
40 | CCC(Nc1ncnc2[nH]cnc12)c1nc2cccc(F)c2c(=O)n1-c1ccccc1 (configuration not stated) [Idelalisib (CAL-101, GS-1101)] | 1.27 ± 0.14 | 0.858 ± 0.15
41 | COC1CC2CCC(C)C(O)(O2)C(=O)C(=O)N2CCCCC2C(=O)OC(C(C)CC2CCC(OC(=O)C(C)(CO)CO)C(OC)C2)CC(=O)C(C)/C=C(\C)C(O)C(OC)C(=O)C(C)CC(C)/C=C/C=C/C=C/1C (configuration not stated) | 0.524 ± 0.54 | 0.698 ± 0.12
42 | O=C(O)CCCCC1CCSS1 (stereo not drawn) [(+)-α-Lipoic acid] | 1.26 ± 0.2 | 1.21 ± 0.024

Row | Compound | cell viability (IL-6-GFP PC-9GR) | cell viability (IL-6-GFP PC-9)
43 | CC(C)Cn1cnc2c(N)nc3ccccc3c21 [Imiquimod] | 0.774 ± 0.57 | 1 ± 0.24
44 | COc1c2ccoc2cc2oc(=O)ccc12 [Bergapten] | 0.902 ± 0.041 | 0.8378 ± 0.0073
45 | CC(=O)OC1(C(C)=O)CCC2C3C=C(C)C4=CC(=O)CCC4(C)C3CCC21C (configuration not stated) [Megestrol Acetate] | 1.22 ± 0.09 | 1.13 ± 0.1
46 | Nc1cccc2c1C(=O)N(C1CCC(=O)NC1=O)C2=O (configuration not stated) [Pomalidomide] | 1.5 ± 0.33 | 1.22 ± 0.12
47 | CC(C(=O)O)c1ccc(C(=O)c2ccccc2)s1 (configuration not stated) [Tiaprofenic acid] | 0.905 ± 0.037 | 1.04 ± 0.17
48 | Cn1c(=O)cc(N2CCCC(N)C2)n(Cc2cc(F)ccc2C#N)c1=O (configuration not stated) [Trelagliptin] | 1.09 ± 0.15 | 1.33 ± 0.49
49 | C=C1c2cccc(O)c2C(=O)C2=C(O)C3(O)C(=O)C(C(N)=O)=C(O)C(N(C)C)C3C(O)C12.Cl (configuration not stated) [Methacycline HCl] | 0.894 ± 0.32 | 1 ± 0.072
50 | COC(=O)/C=C/C(=O)OC [Dimethyl Fumarate] | 1.13 ± 0.16 | 1.33 ± 0.26
51 | CC(=O)N1CC(O)CC1C(=O)O (configuration not stated) [Oxaceprol] | 1.22 ± 0.15 | 1.05 ± 0.098
52 | CC1CC2C3CCC4=CC(=O)C=CC4(C)C3(F)C(O)CC2(C)C1(O)C(=O)COP(=O)([O-])[O-].[Na+].[Na+] (configuration not stated) [Dexamethasone Sodium Phosphate] | 1.22 ± 0.16 | 0.831 ± 0.039
53 | COc1ccnc(CS(=O)c2nc3ccc(-n4cccc4)cc3[nH]2)c1C (configuration not stated) [Ilaprazole] | 1.17 ± 0.38 | 1.29 ± 0.23
54 | C=C(NC(=O)C(=C)NC(=O)c1csc(C2=NC3c4csc(n4)C4NC(=O)c5csc(n5)C(C(C)(O)C(C)O)NC(=O)C5CSC(=N5)/C(=C/C)NC(=O)C(C(C)O)NC(=O)c5csc(n5)C3(CC2)NC(=O)C(C)NC(=O)C(=C)NC(=O)C(C)NC(=O)C(C(C)CC)NC2C=Cc3c(C(C)O)cc(nc3C2O)C(=O)OC4C)n1)C(N)=O (configuration not stated) [Thiostrepton] | 0.184 ± 0.083 | 0.412 ± 0.15
55 | CC(C(=O)O)c1cccc(C(=O)c2ccccc2)c1 (configuration not stated) [Ketoprofen] | 1.64 ± 0.37 | 1.02 ± 0.11
56 | CCOc1ccc(NC(C)=O)cc1 [Phenacetin] | 1.24 ± 0.33 | 1.09 ± 0.054
57 | Nc1ncn(C2OC(CO)C(O)C2O)c(=O)n1 (configuration not stated) [Azacitidine] | 1.04 ± 0.077 | 0.895 ± 0.15
58 | CC(C(=O)O)c1ccc(-c2ccccc2)c(F)c1 (configuration not stated) [Flurbiprofen] | 1.04 ± 0.39 | 0.9552 ± 0.0084
59 | Nc1nc(Cl)nc2c1ncn2C1CC(O)C(CO)O1 (configuration not stated) [Cladribine] | 0.941 ± 0.059 | 0.762 ± 0.076
60 | COc1cc2nccc(Oc3ccc(NC(=O)C4(C(=O)Nc5ccc(F)cc5)CC4)cc3)c2cc1OC | 0.886 ± 0.23 | 0.56 ± 0.041
61 | CC#CCn1c(N2CCCC(N)C2)nc2c1c(=O)n(Cc1nc(C)c3ccccc3n1)c(=O)n2C (configuration not stated) [Linagliptin] | 0.849 ± 0.11 | 0.883 ± 0.22
